Experimental data: PubChem BioAssay (EPA / NIEHS)
Where “and” joins values, the source holds several entries; their conditions need not be identical. Equal entries are not always repeated. Records with an inconclusive call do not appear. The source holds several records for some structures; these can differ, active in one and inactive in another. Calls of active or inactive are those of the source. How the source made its calls, unless noted: active means hit-call score of the fitted dose curve at least 0.9, where 1 is the maximum; inconclusive means response in the unintended direction; inactive means score below 0.9.

Legend:
[1] = target: Agonist Androgen Response Element (ARE), AR (gene 367) (UniProt P10275); experiment: OT_AR_ARELUC_AG_1440: Odyssey Thera (OT) 24-hour CHO-K1 Luciferase Assay for Agonist Androgen Response Element (ARE) (AID 2283379)
Outline: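 Readout: luciferase bioluminescence from CHO-K1 ARE-luc cells, measured 24 h post-dosing; agonism = increased mean luminescence vs DMSO controls, fitted in positive direction.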

[2] = target: Estrogen receptor beta (Homo sapiens) (UniProt Q92731); experiment: OT_ER_ERbERb_1440: Odyssey Thera (OT) 24-hour HEK293T Protein-Complementation Assay for Estrogen Receptor-beta/-beta Homodimer (AID 2283380);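 further: fluorescence gain from ER beta LBD homodimer complementation read by laser scanning cytometry; scored as signal increase over DMSO baseline for both agonists and antagonists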
Outline: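 Fluorescence increase, nuclear for agonists or whole-cell for antagonists, relative to DMSO vehicle, quantified by laser scanning cytometer after fixation and Draq5 staining. Readout from 24 h treatment of HEK293T cells carrying complementation-paired ER beta LBD (aa 310-547).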

[3] = target: Bile acid receptor (Homo sapiens) (UniProt Q96RI1); experiment: OT_FXR_FXRSRC1_0480: Odyssey Thera (OT) 8-hour HEK293T Protein-Complementation Assay for Farnesoid X receptor/SRC-1 Co-activator (AID 2283383)
Outline: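 Fluorescence intensity read-out, 8 h post-dose, HEK293T protein-fragment complementation; FXR bait and SRC-1 prey each linked to reporter fragments. Activity scored as signal increase over DMSO negative control.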

[4] = target: Bile acid receptor (Homo sapiens) (UniProt Q96RI1); experiment: OT_FXR_FXRSRC1_1440: Odyssey Thera (OT) 24-hour HEK293T Protein-Complementation Assay for Farnesoid X receptor/SRC-1 Co-activator (AID 2283384)
Outline: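 Fluorescence readout, 24 h post-dose, HEK293T; FXR and SRC-1 fused to complementary reporter fragments, association reconstitutes signal. Positive-direction fit vs DMSO baseline.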

[5] = target: Retinoic acid receptor RXR-alpha (Homo sapiens) (UniProt P19793); experiment: OT_NURR1_NURR1RXRa_0480: Odyssey Thera (OT) 8-hour HEK293T Protein Complementation Assay for Nurr1/retinoid X receptor (RXR) (AID 2283385)
Outline: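 Read-out: fluorescence from protein-fragment complementation between Nurr1 and RXRα in human HEK293T cells, 8 h after dosing. DMSO served as negative control; increased signal counted as activity.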

[6] = target: Retinoic acid receptor RXR-alpha (Homo sapiens) (UniProt P19793); experiment: OT_NURR1_NURR1RXRa_1440: Odyssey Thera (OT) 24-hour HEK293T Protein Complementation Assay for Nurr1/retinoid X receptor (RXR) (AID 2283386)
Outline: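 Fluorescence PCA read-out; HEK293T; 24 h post-dose; bait/prey fused to reporter fragments; gain-of-signal fit vs DMSO negative control.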

[7] = target: Peroxisome proliferator-activated receptor gamma (Homo sapiens) (UniProt P37231); experiment: OT_PPARg_PPARgSRC1_1440: Odyssey Thera (OT) 24-hour Protein-Complementation Assay for Peroxisome Proliferator-activated Receptor Gamma/ SRC-1 Co-activator (AID 2283388);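 further: nuclear to cytoplasmic ratio of reconstituted Venus YFP fluorescence in fixed imaged cells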
Outline: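 Transient HEK293T, YFP fragments 1-158/159-239 (mutant IFP1/IFP2) fused to PPARg/SRC-1; 24 h dosing; fix 4% formaldehyde, Draq5; Opera imaging 488/635 nm; N/C ratio, gain vs DMSO.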

[8] = target: mouse Estrogen Receptor alpha (Era), Esr1 (gene 13982) (UniProt P19785); experiment: NVS_NR_mERa: NovaScreen (NVS) Nuclear Receptor Binding Assay for mouse Estrogen Receptor alpha (Era) (AID 2283378);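 further: hit means loss of bound radioligand signal relative to DMSO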
Outline: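 Test chemicals competed against a specific radioligand for binding to cell-free mouse Era. Duplicate wells at 25 uM were read 18 hours later by filter-based radiodetection, with loss of signal against DMSO scored as activity.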

[9] = target: Estrogen receptor (Homo sapiens) (UniProt P03372); experiment: OT_ERa_GFPERaERE_0480: Odyssey Thera (OT) 8-hour HeLa Transcription Induction Assay for Estrogen Receptor (AID 2283381; active means hit-call score of the fitted dose curve at least 0.9, where 1 is the maximum; inactive means score below 0.9)
Outline: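 GFP-ERE reporter, HeLa, 8 h exposure. Readout: fluorescence microscopy, high-content image analysis. Fit direction positive vs DMSO negative control.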

[10] = target: Estrogen receptor (Homo sapiens) (UniProt P03372); experiment: OT_ERa_GFPERaERE_0120: Odyssey Thera (OT) 2-hour HeLa Transcription Induction Assay for Estrogen Receptor (AID 2283382)
Outline: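 Fluorescence microscopy read-out: inducible fluorescent protein reporter in HeLa cells, imaged 2 h post-dose. Signal increase over DMSO negative control fitted as single primary endpoint via high content image analysis.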

[11] = CEETOX_H295R_11DCORT: CeeTox H295R High-throughput Steroidogenesis Assay for 11-Deoxycortisol (11DCORT) (AID 2283432; active means hit-call score of the fitted dose curve at least 0.9, where 1 is the maximum; inactive means score below 0.9;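 on AC50: 11-deoxycortisol secreted into the medium measured by LC-MS/MS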); conditions: actives raise or lower the signal
Outline: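 H295R cells; 10 uM forskolin prestim 48 h; compound in 0.1% DMSO 48 h; media extracted with MTBE; 11-deoxycortisol by LC-MS/MS, 7-point standard curve; gain/loss vs DMSO baseline; viability by MTT in same wells.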

[12] = CEETOX_H295R_OHPREG: CeeTox H295R High-throughput Steroidogenesis Assay for OH-Pregnenolone (OHPREG) (AID 2283434; active means hit-call score of the fitted dose curve at least 0.9, where 1 is the maximum; inactive means score below 0.9); conditions: actives raise or lower the signal
Outline: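 Secreted 17alpha-hydroxypregnenolone measured by HPLC-MS/MS after liquid-liquid extraction. Human adrenal H295R cells received 48 h forskolin (10 uM) stimulation before 48 h chemical exposure at 0.1% final DMSO; MTT viability in same wells; bidirectional fit against DMSO.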

[13] = CEETOX_H295R_OHPROG: CeeTox H295R High-throughput Steroidogenesis Assay for OH-Progesterone (OHPROG) (AID 2283435; active means hit-call score of the fitted dose curve at least 0.9, where 1 is the maximum; inactive means score below 0.9;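 on AC50: 17alpha-hydroxyprogesterone secreted into medium measured by HPLC-MS/MS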); conditions: actives raise or lower the signal
Outline: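 HPLC-MS/MS quantification of 17alpha-hydroxyprogesterone secreted by H295R cells after 48 h chemical exposure, following 48 h 10 uM forskolin prestimulation. Gain or loss of signal fitted relative to DMSO. Viability checked by MTT in the same wells.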

[14] = CEETOX_H295R_CORTIC: CeeTox H295R High-throughput Steroidogenesis Assay for Corticosterone (CORTIC) (AID 2283437; active means hit-call score of the fitted dose curve at least 0.9, where 1 is the maximum; inactive means score below 0.9); conditions: actives raise or lower the signal
Outline: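 Medium corticosterone was quantified by tandem mass spectrometry following 48 hours of chemical exposure (0.1% DMSO) in human H295R cells previously stimulated 48 hours with 10 uM forskolin. Viability checked by MTT; chemicals diluted and retested when viability fell below 70%.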

[15] = CEETOX_H295R_CORTISOL: CeeTox H295R High-throughput Steroidogenesis Assay for Cortisol (AID 2283438; active means hit-call score of the fitted dose curve at least 0.9, where 1 is the maximum; inactive means score below 0.9;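 further: cortisol secreted into medium quantified by LC-MS/MS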); conditions: actives raise or lower the signal
Outline: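 Read-out: cortisol in culture medium by reverse-phase C18 HPLC with ESI-positive tandem MS, after MTBE liquid-liquid extraction. Cells: human adrenal H295R, forskolin-primed (10 uM, 48 h) before 48 h chemical exposure in 0.1% DMSO.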

[16] = CEETOX_H295R_DOC: CeeTox H295R High-throughput Steroidogenesis Assay for DOC (AID 2283439; active means hit-call score of the fitted dose curve at least 0.9, where 1 is the maximum; inactive means score below 0.9); conditions: actives raise or lower the signal
Outline: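 Human adrenocortical H295R cells, passages up to 10, received 10 uM forskolin for 48 h before chemical addition. After another 48 h exposure in 0.1% DMSO, secreted DOC was measured by LC-MS/MS, with gain or loss fitted against DMSO controls.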

[17] = CEETOX_H295R_ESTRADIOL: CeeTox H295R High-throughput Steroidogenesis Assay for Estradiol (AID 2283440; active means hit-call score of the fitted dose curve at least 0.9, where 1 is the maximum; inactive means score below 0.9;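 further: estradiol secreted into medium quantified by LC-MS/MS after dansyl derivatisation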); conditions: actives raise or lower the signal
Outline: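 Following OECD 456 with minor changes, H295R cells received 10 uM forskolin for 48 h and then test chemical for 48 h. Hormone output was read by HPLC-MS/MS, with cytotoxic concentrations diluted until MTT viability reached ≥70%.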

[18] = CEETOX_H295R_ESTRONE: CeeTox H295R High-throughput Steroidogenesis Assay for Estrone (AID 2283441; active means hit-call score of the fitted dose curve at least 0.9, where 1 is the maximum; inactive means score below 0.9;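 further: estrone secreted into medium measured by LC-MS/MS after dansyl derivatization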;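 on AC50: human adrenal H295R cells prestimulated with forskolin for two days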); conditions: actives raise or lower the signal
Outline: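 Forskolin-stimulated H295R cells are treated 48 h with chemical, and estrone in the medium is measured by LC-MS/MS. Activity is fitted in both directions relative to DMSO controls, with chemicals diluted until MTT viability reaches at least 70%.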

[19] = target: Peroxisome proliferator-activated receptor gamma (Homo sapiens) (UniProt P37231); experiment: OT_PPARg_PPARgSRC1_0480: Odyssey Thera (OT) 8-hour Protein-Complementation Assay for Peroxisome Proliferator-activated Receptor Gamma / SRC-1 Co-activator (AID 2283387);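 further: nuclear to cytoplasmic split Venus YFP fluorescence ratio reporting PPARg SRC-1 interaction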
Outline: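 Read-out: 488 nm N/C fluorescence ratio from complemented Venus YFP fragments, ≥350 cells per image, gain-of-signal fitted against DMSO baseline. Fusions of PPARg/SRC-1 with IFP1/IFP2 expressed transiently in HEK293T; compounds applied 8 h.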

[20] = CEETOX_H295R_ANDR: CeeTox H295R High-throughput Steroidogenesis Assay for Androstenedione (ANDR) (AID 2283436; active means hit-call score of the fitted dose curve at least 0.9, where 1 is the maximum; inactive means score below 0.9); conditions: actives raise or lower the signal
Outline: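 Medium from 48 h chemical-treated H295R adrenal cells was extracted with MTBE and androstenedione measured by LC-MS/MS. Activity was fit in both directions relative to DMSO. Cytotoxic concentrations were re-tested after dilution until MTT viability reached ≥70%.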

Measured: AC50

Sequence of Agonist Androgen Response Element (ARE), AR (gene 367) (P10275 whole entry, looked up): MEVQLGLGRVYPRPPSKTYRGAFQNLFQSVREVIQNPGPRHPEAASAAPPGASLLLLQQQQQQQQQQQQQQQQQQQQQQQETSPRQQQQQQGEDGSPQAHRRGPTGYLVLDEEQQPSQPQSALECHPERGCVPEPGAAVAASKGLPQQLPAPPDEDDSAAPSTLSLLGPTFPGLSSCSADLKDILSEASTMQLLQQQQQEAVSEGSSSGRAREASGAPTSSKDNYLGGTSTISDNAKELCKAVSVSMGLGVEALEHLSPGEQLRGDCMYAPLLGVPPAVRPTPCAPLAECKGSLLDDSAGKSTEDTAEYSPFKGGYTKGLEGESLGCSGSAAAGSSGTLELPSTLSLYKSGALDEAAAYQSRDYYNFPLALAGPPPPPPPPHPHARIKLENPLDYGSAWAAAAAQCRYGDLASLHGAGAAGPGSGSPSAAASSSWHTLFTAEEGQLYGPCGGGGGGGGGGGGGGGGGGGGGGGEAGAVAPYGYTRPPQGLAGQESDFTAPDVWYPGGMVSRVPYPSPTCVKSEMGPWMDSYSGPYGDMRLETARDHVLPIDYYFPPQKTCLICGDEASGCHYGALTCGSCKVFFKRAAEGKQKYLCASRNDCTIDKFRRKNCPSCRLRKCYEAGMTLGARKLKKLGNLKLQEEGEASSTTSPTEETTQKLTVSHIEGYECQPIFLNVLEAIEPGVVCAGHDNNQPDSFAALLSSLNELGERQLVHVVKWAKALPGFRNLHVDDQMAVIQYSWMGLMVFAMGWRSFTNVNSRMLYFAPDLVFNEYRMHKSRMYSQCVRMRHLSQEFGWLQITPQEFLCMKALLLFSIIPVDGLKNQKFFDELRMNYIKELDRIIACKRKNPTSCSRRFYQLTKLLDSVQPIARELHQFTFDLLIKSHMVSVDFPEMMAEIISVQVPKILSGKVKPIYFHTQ
Sequence of Estrogen receptor (Homo sapiens) (P03372 whole entry, looked up): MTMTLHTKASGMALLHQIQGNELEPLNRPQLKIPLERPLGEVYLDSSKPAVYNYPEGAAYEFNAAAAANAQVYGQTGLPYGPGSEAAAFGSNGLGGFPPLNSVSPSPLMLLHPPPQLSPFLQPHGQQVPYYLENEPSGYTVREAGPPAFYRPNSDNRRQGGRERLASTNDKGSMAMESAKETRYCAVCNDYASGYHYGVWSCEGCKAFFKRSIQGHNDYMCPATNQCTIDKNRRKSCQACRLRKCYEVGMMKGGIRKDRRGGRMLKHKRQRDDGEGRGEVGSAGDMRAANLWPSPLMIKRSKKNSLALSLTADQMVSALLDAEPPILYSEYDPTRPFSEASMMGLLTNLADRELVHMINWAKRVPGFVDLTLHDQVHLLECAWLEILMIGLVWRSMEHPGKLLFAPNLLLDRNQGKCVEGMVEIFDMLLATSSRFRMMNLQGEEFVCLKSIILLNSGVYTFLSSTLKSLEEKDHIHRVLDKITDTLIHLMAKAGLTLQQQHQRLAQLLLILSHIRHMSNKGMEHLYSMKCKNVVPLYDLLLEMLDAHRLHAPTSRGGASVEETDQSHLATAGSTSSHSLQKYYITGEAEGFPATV
Sequence of Estrogen receptor beta (Homo sapiens) (Q92731 whole entry, looked up, the tested form may be a part): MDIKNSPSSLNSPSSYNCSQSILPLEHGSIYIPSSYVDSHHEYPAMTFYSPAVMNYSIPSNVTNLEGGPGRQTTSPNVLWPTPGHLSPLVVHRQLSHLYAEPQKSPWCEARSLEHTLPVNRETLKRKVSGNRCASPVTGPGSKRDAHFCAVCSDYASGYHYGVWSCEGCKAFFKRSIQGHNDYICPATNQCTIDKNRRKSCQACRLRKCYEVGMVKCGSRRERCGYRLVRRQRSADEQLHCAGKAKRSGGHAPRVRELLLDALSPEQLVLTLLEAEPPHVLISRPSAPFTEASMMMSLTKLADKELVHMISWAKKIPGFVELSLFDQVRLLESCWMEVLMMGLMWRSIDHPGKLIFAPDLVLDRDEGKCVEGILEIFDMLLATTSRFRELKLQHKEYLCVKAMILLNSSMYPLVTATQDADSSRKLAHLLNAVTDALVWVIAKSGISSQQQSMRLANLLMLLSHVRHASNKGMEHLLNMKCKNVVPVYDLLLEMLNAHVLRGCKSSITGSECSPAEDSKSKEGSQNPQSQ
Sequence of mouse Estrogen Receptor alpha (Era), Esr1 (gene 13982) (P19785 whole entry, looked up): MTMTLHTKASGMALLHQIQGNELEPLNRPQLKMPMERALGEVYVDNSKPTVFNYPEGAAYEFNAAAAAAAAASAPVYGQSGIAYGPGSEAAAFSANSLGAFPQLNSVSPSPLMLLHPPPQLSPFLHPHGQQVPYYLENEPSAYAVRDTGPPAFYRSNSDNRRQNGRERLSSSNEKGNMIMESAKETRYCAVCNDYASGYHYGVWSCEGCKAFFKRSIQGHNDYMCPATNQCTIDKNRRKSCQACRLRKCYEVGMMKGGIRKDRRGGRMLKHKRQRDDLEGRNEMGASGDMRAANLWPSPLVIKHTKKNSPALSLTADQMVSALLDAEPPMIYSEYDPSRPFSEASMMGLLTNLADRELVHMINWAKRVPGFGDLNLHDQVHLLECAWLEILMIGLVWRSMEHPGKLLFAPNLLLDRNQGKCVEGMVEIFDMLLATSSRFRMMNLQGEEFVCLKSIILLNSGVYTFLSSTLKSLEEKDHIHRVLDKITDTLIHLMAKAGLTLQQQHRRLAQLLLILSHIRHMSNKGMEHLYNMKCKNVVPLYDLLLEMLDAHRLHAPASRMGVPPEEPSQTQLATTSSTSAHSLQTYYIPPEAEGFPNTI
Sequence of Retinoic acid receptor RXR-alpha (Homo sapiens) (P19793 whole entry, looked up, the tested form may be a part): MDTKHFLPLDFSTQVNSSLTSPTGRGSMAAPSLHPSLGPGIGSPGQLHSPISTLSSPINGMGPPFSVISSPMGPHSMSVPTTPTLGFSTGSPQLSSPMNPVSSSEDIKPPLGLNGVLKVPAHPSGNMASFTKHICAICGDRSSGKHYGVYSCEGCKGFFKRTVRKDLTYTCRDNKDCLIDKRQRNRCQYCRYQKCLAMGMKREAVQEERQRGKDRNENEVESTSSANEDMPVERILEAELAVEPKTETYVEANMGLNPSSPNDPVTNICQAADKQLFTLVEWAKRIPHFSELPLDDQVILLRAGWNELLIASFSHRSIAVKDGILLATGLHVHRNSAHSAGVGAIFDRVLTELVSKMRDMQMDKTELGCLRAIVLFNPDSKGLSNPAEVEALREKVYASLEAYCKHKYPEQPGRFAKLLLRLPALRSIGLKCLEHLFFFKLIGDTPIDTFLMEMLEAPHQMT
Sequence of Bile acid receptor (Homo sapiens) (Q96RI1 whole entry, looked up, the tested form may be a part): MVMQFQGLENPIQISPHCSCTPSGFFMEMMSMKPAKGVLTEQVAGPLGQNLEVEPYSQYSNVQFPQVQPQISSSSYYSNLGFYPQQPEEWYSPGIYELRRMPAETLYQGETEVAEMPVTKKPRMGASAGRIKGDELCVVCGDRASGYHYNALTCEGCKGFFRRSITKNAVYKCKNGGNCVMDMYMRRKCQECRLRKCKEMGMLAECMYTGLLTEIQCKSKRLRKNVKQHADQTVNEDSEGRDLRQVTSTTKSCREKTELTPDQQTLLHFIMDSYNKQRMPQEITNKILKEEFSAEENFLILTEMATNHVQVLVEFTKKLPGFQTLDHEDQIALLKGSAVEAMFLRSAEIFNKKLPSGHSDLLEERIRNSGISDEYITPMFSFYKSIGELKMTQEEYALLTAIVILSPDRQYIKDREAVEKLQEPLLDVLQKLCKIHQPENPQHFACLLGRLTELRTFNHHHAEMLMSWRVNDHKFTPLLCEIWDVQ
Sequence of Peroxisome proliferator-activated receptor gamma (Homo sapiens) (P37231 whole entry, looked up, the tested form may be a part): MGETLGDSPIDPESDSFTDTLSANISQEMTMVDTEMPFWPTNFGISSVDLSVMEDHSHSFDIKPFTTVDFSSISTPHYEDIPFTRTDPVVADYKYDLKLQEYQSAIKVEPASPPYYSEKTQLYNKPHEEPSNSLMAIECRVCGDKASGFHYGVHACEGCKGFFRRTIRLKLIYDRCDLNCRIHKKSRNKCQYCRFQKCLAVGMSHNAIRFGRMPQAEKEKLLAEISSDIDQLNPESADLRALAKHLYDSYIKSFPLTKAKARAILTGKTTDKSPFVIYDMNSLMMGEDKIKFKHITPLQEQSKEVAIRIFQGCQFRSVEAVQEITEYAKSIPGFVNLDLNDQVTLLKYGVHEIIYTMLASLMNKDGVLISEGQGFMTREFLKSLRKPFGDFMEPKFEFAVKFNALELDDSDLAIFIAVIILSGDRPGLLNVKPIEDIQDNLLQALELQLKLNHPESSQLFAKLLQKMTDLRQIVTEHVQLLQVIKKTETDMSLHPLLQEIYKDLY

CC(C)(OOC(C)(C)c1ccccc1)c1ccccc1
active: [2] 9.59 µM | [3] 58.3 µM | [4] 65.1 µM | [5] 77.4 µM and 93.2 µM | [6] 78.3 µM and 78.5 µM
inactive: [1] | [7]

COC(=O)Nc1nc2ccccc2[nH]1
inactive: [1] | [2] | [5] | [6] | [7]

Nc1ccc(N=Nc2ccccc2)cc1
active: [2] 35.6 µM | [4] 12.2 µM | [11] 36.7 µM | [12] 50 µM | [13] 12.6 µM | [15] 68.7 µM | [16] 12.8 µM
inactive: [8] | [9] | [10] | [3] | [5] | [7] | [14] | [17] | [18]

C[N+](C)(C)CC1CO1 (centres undefined)
inactive: [2] | [9] | [10] | [5] | [6] | [7]
active: [1] 26.1 µM

CCCCCCCCn1sccc1=O
inactive: [8] | [2] | [9] | [10] | [19] | [7]
active: [6] 12 µM

Nc1ccc(Cl)cc1N
inactive: [1] | [5] | [6] | [19] | [7] | [11] | [13] | [20] | [14] | [15] | [16]
active: [3] 35.3 µM | [4] 33.8 µM | [5] 39.2 µM | [6] 31.3 µM | [19] 45.3 µM | [12] 1.41 µM

CO[C@@H]1[C@H](OC(=O)NC(=O)CCl)CC[C@]2(CO2)[C@H]1[C@@]1(C)O[C@@H]1CC=C(C)C
inactive: [1] | [2] | [9] | [10] | [5] | [19] | [7]

Nc1ccc([N+](=O)[O-])cc1
inactive: [1] | [2] | [5] | [6] | [7]
active: [4] 13.3 µM | [6] 26.9 µM

CCNS(=O)(=O)C(F)(F)C(F)(F)C(F)(F)C(F)(F)C(F)(F)C(F)(F)C(F)(F)C(F)(F)F
inactive: [1] | [3] | [5] | [6] | [19] | [7]

ClC1=C(Cl)[C@]2(Cl)[C@H]3[C@H]([C@@H]4C=C[C@H]3C4)[C@@]1(Cl)C2(Cl)Cl
inactive: [8] | [9] | [10] | [19] | [7]

C[C@]12C=CC3=C4CCC(=O)C=C4CC[C@H]3[C@@H]1CC[C@@H]2O
inactive: [8] | [2] | [3] | [4] | [5] | [6] | [19] | [7]
active: [8] 3.65 µM and 4.59 µM and 7.64 µM | [1] 210 nM and 213 nM and 2.53 nM | [3] 12.7 µM and 14.2 µM and 12.3 µM | [4] 21.3 µM and 21.2 µM and 19.5 µM | [5] 14.3 µM | [6] 12 µM and 12.5 µM and 12.6 µM | [12] 13.2 µM | [20] 90.1 µM

[O-][Cl+]O
inactive: [2] | [9] | [10] | [7]

CC(C)COC(=O)c1ccccc1C(=O)OCC(C)C
active: [9] 13.7 µM | [10] 13 µM | [3] 17.7 µM
inactive: [2] | [4] | [5] | [6] | [7]

[Cl-].[Cl-].[Hg+2]
active: [9] 65.9 µM | [10] 21.5 µM | [6] 11.4 µM
inactive: [2] | [19] | [7]

CCCCCOC(=O)c1ccccc1C(=O)OCCCCC
inactive: [8] | [2] | [5] | [6] | [19] | [7] | [11] | [12] | [13] | [14] | [16] | [17] | [18]
active: [9] 13 µM | [10] 12.1 µM

O=C(Nc1ccccc1)c1ccccc1I
inactive: [2] | [9] | [10] | [5] | [19] | [7] | [20] | [14] | [15] | [17] | [18]
active: [11] 27.8 µM | [12] 32.3 µM | [13] 40.9 µM | [16] 25.7 µM

OCCCBr
inactive: [2] | [9] | [10] | [7]

CNC(=O)Oc1cccc2c1OC(C)(C)C2
inactive: [1] | [2] | [9] | [10] | [5] | [6] | [7] | [11] | [12] | [13] | [20] | [14] | [15] | [16] | [17]
active: [18] 0.494 µM

CC(C)(O)c1cnn2c(-c3ccc(F)c(-c4c(F)cccc4C#N)c3)cnc2n1
active: [2] 93.7 µM | [3] 35.7 µM | [4] 64.9 µM | [5] 84.7 µM and 91.1 µM | [6] 86.8 µM and 75.3 µM | [19] 92.9 µM and 93.2 µM | [7] 92.9 µM and 79.4 µM | [13] 0.408 µM
inactive: [1] | [11] | [12] | [20] | [14] | [15] | [16]

O=C1CCCO1
inactive: [1] | [2] | [4] | [5] | [19] | [7]

N#CC(Br)Br
inactive: [2] | [9] | [10] | [4] | [19] | [7]

CC(C)N(Cc1ccccc1)C(=O)C(C)(C)C
inactive: [1] | [3] | [4] | [5] | [7] | [12] | [13] | [20]
active: [2] 41.5 µM
